PubChem BioAssay (NCATS)
Records with an inconclusive call do not appear. Where a call stands in place of a potency, no number is given. Activity calls are given as the source filed them. Unless noted, calls follow the shape of the dose curve; as a rule, active = well fitted curve in the direction sought with a large enough effect; inconclusive = small, poorly fitted or top-dose-only effect, or another doubt; inactive = no such curve, though single readings can be large; an effect the other way counts as inactive or inconclusive.

Tests used:
[1] = molecular target: Glutaminase kidney isoform, mitochondrial (Homo sapiens) (UniProt O94925); assay: qHTS for Inhibitors of Glutaminase (GLS): LOPAC Validation (AID 624146); also: nearly all actives have a fitted effect of over 60% in size; also: potency is read from the fitted curve at half-maximal effect
Sequence of Glutaminase kidney isoform, mitochondrial (Homo sapiens) (O94925 whole entry, looked up, canonical isoform): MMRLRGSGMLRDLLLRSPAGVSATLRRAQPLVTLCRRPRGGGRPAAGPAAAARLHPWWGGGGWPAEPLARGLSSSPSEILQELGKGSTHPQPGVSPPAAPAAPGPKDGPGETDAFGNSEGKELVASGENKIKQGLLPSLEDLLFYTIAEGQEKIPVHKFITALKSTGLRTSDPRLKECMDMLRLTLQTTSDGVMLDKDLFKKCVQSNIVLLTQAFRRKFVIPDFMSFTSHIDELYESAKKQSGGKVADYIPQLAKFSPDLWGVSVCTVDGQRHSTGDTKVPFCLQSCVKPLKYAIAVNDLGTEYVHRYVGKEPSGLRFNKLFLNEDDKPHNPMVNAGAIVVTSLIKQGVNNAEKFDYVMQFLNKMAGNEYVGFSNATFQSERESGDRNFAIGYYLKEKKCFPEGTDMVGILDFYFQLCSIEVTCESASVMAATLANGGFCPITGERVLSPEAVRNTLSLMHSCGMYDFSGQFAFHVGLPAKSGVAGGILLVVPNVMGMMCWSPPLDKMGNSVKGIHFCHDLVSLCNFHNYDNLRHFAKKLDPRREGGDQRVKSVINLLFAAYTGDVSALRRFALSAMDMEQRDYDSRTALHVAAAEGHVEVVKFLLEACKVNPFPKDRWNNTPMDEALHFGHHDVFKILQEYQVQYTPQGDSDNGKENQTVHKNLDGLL
In short: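 hKGA; 45 mM KH2PO4 pH 8.2 + 0.02% Tween-20; cpd via pin tool; 1 mM Gln soln; GluOx/HRP/Amplex Red; RT 30 min; fluor. t0 & final.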

[2] = qHTS of Trypanosoma Brucei Inhibitors: LOPAC Validation (AID 624147)
In short: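 Readout: single end-point luminescence (Kinase-Glo Plus, 10 min). Reaction conditions were TbPYK/substrate plus 130 uM ADP, 45 min at RT, pH 7.2 TEA buffer. No-enzyme wells served as controls, and data were normalized before concentration-response fitting.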

[3] = molecular target: Glucagon-like peptide 1 receptor (Homo sapiens) (UniProt P43220); assay: qHTS of GLP-1 Receptor Agonists: LOPAC Validation (AID 624148);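 also: higher luminescence signal means agonism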
Sequence of Glucagon-like peptide 1 receptor (Homo sapiens) (P43220 whole entry, looked up): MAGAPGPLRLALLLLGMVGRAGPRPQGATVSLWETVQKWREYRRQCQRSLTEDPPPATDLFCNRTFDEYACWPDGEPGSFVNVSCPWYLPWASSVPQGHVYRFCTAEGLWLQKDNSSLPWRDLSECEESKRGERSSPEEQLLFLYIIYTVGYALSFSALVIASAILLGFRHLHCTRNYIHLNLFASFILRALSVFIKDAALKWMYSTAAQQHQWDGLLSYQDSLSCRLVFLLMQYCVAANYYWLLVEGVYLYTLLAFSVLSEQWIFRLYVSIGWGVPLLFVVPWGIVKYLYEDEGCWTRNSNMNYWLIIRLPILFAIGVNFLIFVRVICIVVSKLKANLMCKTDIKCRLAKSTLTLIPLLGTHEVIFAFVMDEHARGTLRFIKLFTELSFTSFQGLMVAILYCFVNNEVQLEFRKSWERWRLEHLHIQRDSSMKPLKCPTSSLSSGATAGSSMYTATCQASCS
In short: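 HEK293 cells stably co-expressing GLP-1R and a cAMP-responsive luciferase reporter, plated 12 hours before compound, then incubated 4-6 hr at 37 deg C. Luminescence read 12 min after detection reagent.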

[4] = qHTS of Nrf2 Activators: LOPAC Validation (AID 624149)
In short: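 AREc32_Fluc cells, 1000/well in OPTI-MEM with 5% FBS, grown overnight, then exposed to compounds for 24 hr at 37 deg C, 5% CO2. ARE-driven firefly luciferase read by Steady-Glo luminescence after 30 min at RT.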

[5] = HTS Assay for Allosteric Antagonists of the Human D2 Dopamine Receptor: Hit Validation in HTRF (AID 624455);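 also: stable D1 dopamine receptor cell line scored for blocking the D1 response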
In short: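 Hit validation in cells stably expressing the D1 dopamine receptor, run in HTRF format. Compounds were tested for their ability to inhibit the D1-mediated response.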

[6] = molecular target: Luciferin 4-monooxygenase (Photinus pyralis) (UniProt P08659); assay: Biochemical firefly luciferase enzyme assay for NPC (AID 624030);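 also: purified P. pyralis luciferase at 10 nM with luciferin and ATP substrate; series mostly up to about 59 µM; nearly all actives have a fitted effect of over 70% in size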
Sequence of Luciferin 4-monooxygenase (Photinus pyralis) (P08659 whole entry, looked up): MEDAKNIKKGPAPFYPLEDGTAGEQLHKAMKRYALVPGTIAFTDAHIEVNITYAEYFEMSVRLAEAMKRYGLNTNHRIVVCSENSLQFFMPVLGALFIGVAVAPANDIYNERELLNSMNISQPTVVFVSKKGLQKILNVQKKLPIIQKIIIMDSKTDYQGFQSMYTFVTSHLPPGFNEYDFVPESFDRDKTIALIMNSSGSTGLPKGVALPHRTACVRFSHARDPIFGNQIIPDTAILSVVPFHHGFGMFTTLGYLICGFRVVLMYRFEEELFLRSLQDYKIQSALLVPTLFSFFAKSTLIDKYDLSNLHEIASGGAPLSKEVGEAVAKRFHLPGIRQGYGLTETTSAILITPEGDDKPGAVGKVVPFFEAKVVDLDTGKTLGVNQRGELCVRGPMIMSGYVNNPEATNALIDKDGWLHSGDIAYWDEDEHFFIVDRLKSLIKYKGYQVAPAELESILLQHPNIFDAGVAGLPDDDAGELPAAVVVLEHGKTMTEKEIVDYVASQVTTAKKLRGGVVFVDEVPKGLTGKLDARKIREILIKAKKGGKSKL
In short: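 Purified P. pyralis luciferase at 10 nM in 50 mM Tris Acetate (final), luminescence read within 5 minutes of enzyme addition to compounds. Activity normalised to PTC124 versus DMSO; concentration-response curves classed by r2, magnitude and activity.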

[7] = S16 Schwann cell viability assay (CellTiter-Glo assay) (AID 624031);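 also: native untransfected S16 rat Schwann cells; cellular ATP luminescence as a viability measure; series mostly up to about 58 µM; nearly all actives have a fitted effect of over 70% in size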
In short: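 Parental S16 cells, 24 h compound, 37 °C. ATP-luminescence viability; DMSO = 0% activity, empty wells as reference; curves classified by fit quality and efficacy.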

[8] = S16 Schwann cell PMP22 intronic element firefly luciferase assay (AID 624032); also: nearly all actives have a fitted effect of over 30% in size; also: potency is read from the fitted curve at half-maximal effect
In short: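 Rat S16 Schwann cells stably carrying firefly luciferase driven by a PMP22 intronic element, in 10% FBS, treated 24 h at 37 C. ONE-Glo luminescence normalized to PTC124 control and DMSO (0%); curves classed by r2, magnitude and activity.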

[9] = S16 Schwann cell PMP22 intronic element beta-lactamase assay (AID 624044; calls by dose curve; also: nearly all actives have a fitted effect of over 15% in size)
In short: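 Rat S16 Schwann cells with beta-Lac driven by a PMP22 intronic element, compound-treated 24 h at 37 °C. LiveBLAzer FRET B/G read: 460 nm normalized to potassium clavulanate vs DMSO; 535 nm FRET as viability; concentration-effect curves classified.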

OC[C@H]1O[C@@H](n2cnc3c(NC4CCCC4)ncnc32)[C@H](O)[C@@H]1O
Potency [1]: inactive
Potency [2]: inactive
outcome [3]: inactive
outcome [4]: inactive
Potency [5]: inactive

Cc1c(N)c(=O)n(-c2ccccc2)n1C
Potency [6]: inactive

CN1[C@@H]2CC[C@H]1CC(OC(=O)C(CO)c1ccccc1)C2 (stereo partly specified)
Potency [7]: inactive
Potency [8]: inactive
Potency [9]: inactive

COC(=O)C1=C(C)NC(C)=C(C(=O)OCC(C)=O)C1c1ccccc1[N+](=O)[O-] (stereo unspecified)
Potency [6]: inactive

O=C(O)CC1CC(c2ccccc2)=NO1 (stereo unspecified)
Potency [1]: inactive
Potency [2]: inactive
outcome [3]: inactive
outcome [4]: inactive
Potency [5]: inactive

NC[C@@H]1O[C@H](C23CC4CC(CC(C4)C2)C3)Cc2c1ccc(O)c2O
Potency [1]: inactive
Potency [2]: inactive
outcome [3]: inactive
outcome [4]: inactive

CSc1ccccc1N1CCN(CCCCCC(=O)NC2CCCc3ccccc32)CC1 (stereo unspecified)
Potency [1]: inactive
Potency [2]: inactive
outcome [3]: inactive
outcome [4]: inactive
Potency [5]: inactive

COC(=O)C1=C(C)NC(C)=C(C(=O)OCC(C)C)C1c1ccccc1[N+](=O)[O-] (stereo unspecified)
Potency [8]: 32.2 µM (active)
Potency [9]: inactive

COc1cc(SC)ccc1C(=O)N1CCC(Cc2ccccc2)CC1
Potency [1]: inactive
Potency [2]: inactive
outcome [3]: inactive
outcome [4]: inactive
Potency [5]: inactive

Clc1ccc(N2CCN(Cc3cc4ccccn4n3)CC2)cc1
Potency [1]: inactive
Potency [2]: inactive
outcome [3]: inactive
outcome [4]: inactive
Potency [5]: inactive

CCCN(CC1CC1)c1nc(C)nc(Nc2c(Cl)cc(Cl)cc2Cl)c1Cl
Potency [1]: inactive
Potency [2]: inactive
outcome [3]: inactive
outcome [4]: inactive
Potency [5]: inactive

NC[C@H]1O[C@@H](n2cnc3c(N)ncnc32)[C@H](O)[C@@H]1O
Potency [1]: inactive
Potency [2]: inactive
outcome [3]: inactive
outcome [4]: inactive
Potency [5]: inactive

CC[C@@H](C)[C@H]1O[C@]2(CC[C@H]1C)C[C@@H]1C[C@@H](CC=C(C)[C@@H](O[C@H]3C[C@H](OC)[C@@H](O[C@H]4C[C@H](OC)[C@@H](O)[C@H](C)O4)[C@H](C)O3)[C@@H](C)C=CC=C3CO[C@@H]4[C@H](O)C(C)=C[C@@H](C(=O)O1)[C@]34O)O2
Potency [1]: inactive
Potency [2]: inactive
outcome [3]: inactive
outcome [4]: inactive
Potency [5]: inactive

CCN(CC)c1ncnc2c1ncn2[C@@H]1O[C@H](COP(=O)(O)OP(=O)(O)C(Br)(Br)P(=O)(O)O)[C@@H](O)[C@H]1O
Potency [1]: inactive
Potency [2]: inactive
outcome [3]: inactive
outcome [4]: inactive
Potency [5]: inactive

CO/N=C(\C(=O)N[C@@H]1C(=O)N2C(C(=O)O)=C(COC(C)=O)CS[C@H]12)c1csc(N)n1
Potency [1]: inactive
outcome [3]: inactive
outcome [4]: inactive
Potency [5]: inactive

COc1ccccc1N1CCN(CCN(C(=O)c2ccc(I)cc2)c2ccccn2)CC1
Potency [1]: inactive
outcome [3]: inactive
outcome [4]: inactive
Potency [5]: inactive

CC(C)(C)c1ccc(S(=O)(=O)/C=C/C#N)cc1
Potency [1]: 7.08 µM (active)
outcome [3]: inactive

CCCC1(C)C(C#N)(C#N)C1(C#N)C#N
Potency [1]: inactive
Potency [2]: inactive
outcome [3]: inactive
outcome [4]: inactive
Potency [5]: inactive

OC[C@H]1O[C@@H](n2cnc3c(Nc4ccccc4)ncnc32)[C@H](O)[C@@H]1O
Potency [1]: inactive
Potency [2]: inactive
outcome [3]: inactive
outcome [4]: inactive
Potency [5]: inactive

Oc1cc2c(cc1O)CN(C(=S)NCCc1ccc(Cl)cc1)CCC2
Potency [1]: 2.24 µM (active)
outcome [3]: inactive
outcome [4]: inactive
Potency [5]: inactive

CCc1c(C(=O)NCCc2ccc(N3CCCCC3)cc2)[nH]c2ccc(Cl)cc12
Potency [1]: inactive
outcome [3]: inactive
outcome [4]: inactive
Potency [5]: inactive

Cc1ccc(S(=O)(=O)/C=C/C#N)cc1
Potency [1]: 12.6 µM (active)
outcome [3]: inactive
outcome [4]: inactive
Potency [5]: inactive

CC(C)CC(NP(=O)(O)O[C@@H]1O[C@@H](C)[C@H](O)[C@@H](O)[C@H]1O)C(=O)NC(Cc1c[nH]c2ccccc12)C(=O)O (stereo partly specified)
Potency [1]: inactive
outcome [4]: inactive
Potency [5]: inactive

C=C[C@@H]1CN2CC[C@@H]1C[C@H]2[C@H](O)c1ccnc2ccc(OC)cc12
Potency [1]: inactive
Potency [2]: inactive
outcome [4]: inactive
Potency [5]: inactive

CN1CCc2cccc3c2C1Cc1ccc(O)c(O)c1-3 (stereo unspecified)
Potency [1]: 4.47 µM (active)
outcome [3]: inactive
outcome [4]: inactive

Nc1nc(Cl)nc2c1ncn2[C@@H]1O[C@H](CO)[C@@H](O)[C@H]1O
Potency [1]: inactive
outcome [4]: inactive
Potency [5]: inactive

CN1C2CCC1CC(OC(=O)C(O)c1ccccc1)C2 (stereo unspecified)
Potency [1]: inactive
outcome [3]: inactive
outcome [4]: inactive

OCC1O[C@H]([S-])[C@H](O)[C@@H](O)[C@@H]1O.[Au+] (stereo partly specified)
Potency [1]: inactive
outcome [3]: inactive
Potency [5]: inactive

CSc1nc(N)c2ncn([C@@H]3O[C@H](COP(=O)(O)OP(=O)(O)OP(=O)(O)O)[C@@H](O)[C@H]3O)c2n1
Potency [1]: inactive
Potency [2]: inactive
outcome [3]: inactive
Potency [5]: inactive

Nc1ncnc2c1c(I)cn2[C@@H]1C[C@H](N)[C@@H](O)[C@H]1O
Potency [1]: inactive
Potency [2]: inactive
outcome [3]: inactive
outcome [4]: inactive
Potency [5]: inactive
